The values below come from PubChem BioAssay (EPA / NIEHS).

The AC50 is the concentration at which the activity in the assay is half-maximal.

Test [1] is described as follows: ATG_CRE_CIS: Attagene CIS-FACTORIAL HepG2 Assay for human cAMP Responsive Element (CRE) binding protein 3 (AID 2282926). The note with it: HepG2 CRE cis-reporter, Attagene multiplexed mRNA; actives raise or lower the signal. In a few lines: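 Induced reporter mRNA from a CRE cis element, measured in HepG2 among many multiplexed units at 24 h. Detection used RT-PCR plus capillary electrophoresis of fluorescent fragments; DMSO served as negative control.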

Test [2] deals with CCAAT/enhancer-binding protein beta (Homo sapiens) (UniProt P17676). The test is described as follows: ATG_C_EBP_CIS: Attagene CIS-FACTORIAL HepG2 Assay for human CCAAT/Enhancer Binding Protein (C/EBP) beta (AID 2282927). The note with it: HepG2 Attagene cis-factorial transcription factor reporter; actives raise or lower the signal. In a few lines:
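HepG2 transiently transfected with multiplexed reporter units under cis-regulatory promoters reporting endogenous C/EBPb activity. After 24 h exposure, reporter mRNA assayed by RT-PCR, fluorescent labelling, HpaI digestion and capillary electrophoresis; bidirectional fitting versus DMSO.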

Test [3] is described as follows: ATG_CMV_CIS: Attagene CIS-FACTORIAL HepG2 Assay for human CMV (Internal Marker) (AID 2282928).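 Further: endpoint acts as a background internal control marker rather than a target.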 The note with it: HepG2 CMV promoter reporter, transcription factor profiling; actives raise or lower the signal. In outline: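 Reporter transcripts from transfected HepG2 cells are isolated after 24 h of chemical dosing, reverse-transcribed and amplified. Fragments labeled with 6-FAM are cut with HpaI and quantified by capillary electrophoresis; DMSO defines baseline.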

Test [4] can be described thus: ATG_DR4_LXR_CIS: Attagene CIS-FACTORIAL HepG2 Assay for human Liver X Receptor (LXR), DR4 submotif (AID 2282929). The note with it: HepG2 Attagene DR4 cis-reporter, mRNA transcription; actives raise or lower the signal. In outline: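 Transiently transfected HepG2 liver cells; cis-regulated reporters; 24 h dosing. RT-PCR plus CE read-out of reporter mRNA. DMSO baseline, bidirectional curve fitting.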

Test [5] in a line: ATG_AP_1_CIS: Attagene CIS-FACTORIAL HepG2 Assay for human Activator Protein 1 (AP-1) (AID 2282931). The note with it: HepG2 Attagene cis-factorial AP-1 reporter mRNA; actives raise or lower the signal. In outline: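 We transfected HepG2 cells transiently with a set of cis-regulated reporter transcription units, dosed them for 24 h, and quantified reporter mRNA via RT-PCR and capillary electrophoresis, scoring gain or loss of signal relative to DMSO.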

Test [6] can be described thus: ATG_AP_2_CIS: Attagene CIS-FACTORIAL HepG2 Assay for human Activator Protein 2 (AP-2) (AID 2282932). The note with it: HepG2 AP-2 cis-reporter, Attagene transcription factor profiling; actives raise or lower the signal. In outline:
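Liver-derived HepG2 line, cis-reporter system measuring endogenous factors; 24 h dosing; reporter mRNA detected by fluorescent RT-PCR and capillary electrophoresis.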

Test [7] can be described thus: ATG_BRE_CIS: Attagene CIS-FACTORIAL HepG2 Assay for human Bone Morphogenetic Protein (BMP) Response Element (BRE) (AID 2282933). The note with it: HepG2 BMP response element reporter, Attagene transcription factor profiling; actives raise or lower the signal. In outline:
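Fluorescence-labelled reporter cDNA fragments, separated by capillary electrophoresis, gave the signal for this component of a 52-readout multiplex. HepG2 cells were transfected, exposed to chemicals for 24 h, and compared with DMSO using bidirectional fitting.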

The target in test [8] is Retinoic acid receptor alpha (Homo sapiens) (UniProt P10276). The test is described as follows: ATG_DR5_RAR_CIS: Attagene CIS-FACTORIAL HepG2 Assay for human Retinoic Acid Receptor Alpha (RARE), DR5 submotif (AID 2282934).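 On AC50: reporter responds to endogenous RAR alpha beta and gamma in HepG2 not RARA alone.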 The note with it: HepG2 Attagene cis-factorial RARE DR5 reporter, mRNA; actives raise or lower the signal. In outline:
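HepG2 cells transiently transfected with multiplexed reporter units; DR5 cis-element drives reporter through endogenous transcription factors. After 24 h dosing, reporter mRNA quantified by RT-PCR, fluorescent labeling, HpaI digestion and capillary electrophoresis; bidirectional fitting versus DMSO.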

Test [9] has as its target Aryl hydrocarbon receptor (Homo sapiens) (UniProt P35869). The test is described as follows: ATG_Ahr_CIS: Attagene CIS-FACTORIAL HepG2 Assay for human Aryl Hydrocarbon Receptor (Ahr) (AID 2282930). The note with it: HepG2 AhR cis-factorial reporter transcription; actives raise or lower the signal. In outline:
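HepG2 cells transiently transfected with cis-element-driven multiplexed reporter units; endogenous AhR activity read as reporter mRNA 24 h after dosing, via RT-PCR, 6-FAM labelling, HpaI digestion and capillary electrophoresis. Bidirectional fit relative to DMSO.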

Activity calls are given as the source filed them. How the source made its calls: active means hit-call score of the fitted dose curve at least 0.9, where 1 is the maximum; inactive means score below 0.9.

CCAAT/enhancer-binding protein beta (Homo sapiens), sequence (P17676 whole entry, looked up): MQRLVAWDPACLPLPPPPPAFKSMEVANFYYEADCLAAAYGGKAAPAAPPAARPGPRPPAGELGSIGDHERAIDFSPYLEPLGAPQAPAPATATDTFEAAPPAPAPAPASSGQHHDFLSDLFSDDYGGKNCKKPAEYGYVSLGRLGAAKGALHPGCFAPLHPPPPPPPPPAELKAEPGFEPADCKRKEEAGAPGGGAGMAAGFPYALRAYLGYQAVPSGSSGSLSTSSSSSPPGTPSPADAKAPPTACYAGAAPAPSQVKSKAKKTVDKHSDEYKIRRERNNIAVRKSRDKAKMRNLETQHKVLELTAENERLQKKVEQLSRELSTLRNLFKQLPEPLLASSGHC
Aryl hydrocarbon receptor (Homo sapiens), sequence (P35869 whole entry, looked up): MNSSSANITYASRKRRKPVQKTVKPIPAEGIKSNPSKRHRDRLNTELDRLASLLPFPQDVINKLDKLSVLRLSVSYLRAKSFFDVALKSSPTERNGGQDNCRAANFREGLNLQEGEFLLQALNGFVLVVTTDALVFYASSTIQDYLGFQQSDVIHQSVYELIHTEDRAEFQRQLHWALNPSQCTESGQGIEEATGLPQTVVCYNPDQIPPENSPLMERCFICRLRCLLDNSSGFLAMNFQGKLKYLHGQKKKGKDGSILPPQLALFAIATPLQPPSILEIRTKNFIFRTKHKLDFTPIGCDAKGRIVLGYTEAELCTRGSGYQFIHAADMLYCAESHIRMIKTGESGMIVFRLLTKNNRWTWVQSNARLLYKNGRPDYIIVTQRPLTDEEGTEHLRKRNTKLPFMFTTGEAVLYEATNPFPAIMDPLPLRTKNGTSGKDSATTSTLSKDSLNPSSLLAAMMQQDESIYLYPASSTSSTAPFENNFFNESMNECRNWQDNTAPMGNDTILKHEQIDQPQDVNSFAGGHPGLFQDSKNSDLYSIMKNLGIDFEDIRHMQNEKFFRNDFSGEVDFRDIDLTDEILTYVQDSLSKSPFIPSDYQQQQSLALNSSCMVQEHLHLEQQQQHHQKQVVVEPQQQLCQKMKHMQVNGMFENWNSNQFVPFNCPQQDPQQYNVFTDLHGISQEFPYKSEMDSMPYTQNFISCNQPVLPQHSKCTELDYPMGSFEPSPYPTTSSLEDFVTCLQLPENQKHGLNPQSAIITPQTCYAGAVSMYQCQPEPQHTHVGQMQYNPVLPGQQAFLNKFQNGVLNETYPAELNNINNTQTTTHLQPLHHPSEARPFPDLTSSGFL
Retinoic acid receptor alpha (Homo sapiens), sequence (P10276 whole entry, looked up): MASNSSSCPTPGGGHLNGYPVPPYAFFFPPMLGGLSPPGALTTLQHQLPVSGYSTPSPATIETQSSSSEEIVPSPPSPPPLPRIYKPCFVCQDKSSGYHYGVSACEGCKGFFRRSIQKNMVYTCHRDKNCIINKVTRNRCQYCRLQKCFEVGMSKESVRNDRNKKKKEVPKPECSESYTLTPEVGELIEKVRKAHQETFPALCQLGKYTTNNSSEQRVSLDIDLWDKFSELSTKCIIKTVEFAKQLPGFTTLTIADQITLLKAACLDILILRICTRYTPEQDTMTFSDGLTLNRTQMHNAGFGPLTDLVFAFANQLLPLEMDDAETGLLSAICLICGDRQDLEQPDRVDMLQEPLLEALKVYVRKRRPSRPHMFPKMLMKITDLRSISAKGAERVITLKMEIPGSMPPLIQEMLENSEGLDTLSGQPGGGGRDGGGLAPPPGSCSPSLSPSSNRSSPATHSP

Turning to `CC(C)(O)CCc1ccccc1`, the molecule was called inactive in test [1], in [2], in [3], in test [4], in [5] and in [6]. Also, the molecule was called inactive in [7] and in [8].
As to `CC12CCC(C1)C(C)(C)C2O` (centres undefined), the molecule was called inactive in test [1], in test [2], in test [3], in test [4], in test [5] and in [6]. In addition, the call in test [7] and in test [8] was inactive.
Turning to `CCCCCCCCCCCCCC(=O)OCC`, the molecule was called inactive in [1], in [2], in test [3], in test [4], in test [5] and in [6]. For the same molecule, the result in test [7] and in [8] was inactive.
Turning to `CC(=O)Nc1cc(S(=O)(=O)O)cc2cc(S(=O)(=O)O)c(N=Nc3ccccc3)c(O)c12`, the outcome in test [1], in test [2], in test [3], in test [4], in test [5] and in test [6] was inactive. For the same molecule, the molecule was classed as inactive in [7] and in [8].
`CC(C)N(c1ccccc1)C(C)C`: the result in [2], in [3], in test [4], in test [9], in test [5] and in test [6] was inactive. The result in test [7] was inactive.
Turning to `CC1=CC[C@@H]2C[C@H]1C2(C)C`, the molecule was called inactive in test [1], in [2], in [3], in test [4], in [5] and in test [6]. For the same molecule, the molecule was classed as inactive in test [7] and in test [8].
With `C1=COCCC1`, the result in [1], in test [2], in [3], in [4], in test [6] and in test [7] was inactive. Also, the call in test [8] was inactive.
For the molecule `CCO[Si](CCC#N)(OCC)OCC`, the call in test [1], in test [2], in [3], in [4], in [5] and in [6] was inactive. Further, in [7], the call was inactive.
As to `Cc1cc(N)n(-c2ccccc2)n1`, the outcome in test [1], in [2], in test [3], in test [4], in test [5] and in [6] was inactive. For the same molecule, the molecule was classed as inactive in [7] and in test [8].
For `CCOC(=O)C(=O)OCC`, the call in test [1], in test [2], in test [3], in [4], in test [5] and in [6] was inactive. Further, the molecule was classed as inactive in test [7] and in [8].
As to `OC[C@H]1O[C@@H](O[C@H]2[C@H](O)[C@@H](O)[C@H](O)O[C@@H]2CO)[C@H](O)[C@@H](O)[C@H]1O`, the outcome in test [1], in [2], in test [3], in test [4], in [5] and in test [6] was inactive. The molecule was called inactive in test [7] and in test [8].
Regarding `COc1ccc(N)c(C)c1`, the result in test [2], in test [3], in test [4], in test [9] and in test [6] was inactive. Moreover, the figures for the AC50 in test [5] and in test [7] were 70 µM (active) and 151 µM (active), respectively.
With `CC(C)(C)C1CCC(O)CC1` (centres undefined), the molecule was classed as inactive in test [1], in test [2], in test [3], in [4], in test [5] and in [6]. Also, the molecule was called inactive in test [7] and in test [8].
On to `CCCCCCCC(=O)N(C)C`, for which the molecule was classed as inactive in test [1], in test [2], in [3], in [4], in test [5] and in test [6]. In addition, the result in test [7] and in [8] was inactive.
For the molecule `CCC(=O)OCC=Cc1ccccc1`, the outcome in test [1], in test [2], in test [3], in [4], in [5] and in [6] was inactive. Moreover, in test [7], the molecule was called inactive.
Regarding `C=C(C)C(=O)OCCC(C)OC(=O)C(=C)C` (centres undefined), the result in test [1], in test [2], in test [3], in test [4], in test [5] and in [6] was inactive. In addition, the call in test [7] and in test [8] was inactive.
As for `CCCCOCCOC(=O)c1ccccc1C(=O)OCCOCCCC`, the molecule was called inactive in [1], in test [2], in test [3], in [5], in test [6] and in [7]. Besides, in [8], the result was inactive. The half-maximal activity concentration (AC50) in test [4] was 55.8 µM (active).
Turning to `CCn1cc(C(=O)O)c(=O)c2ccc(C)nc21`, the call in test [1], in test [2], in test [3], in [4], in test [5] and in test [6] was inactive. Besides, the molecule was classed as inactive in test [7] and in [8].
In the case of `NS(=O)(=O)c1cc(C(=O)O)c(NCc2ccco2)cc1Cl`, the outcome in test [1], in test [2], in test [3], in test [9], in test [5] and in test [6] was inactive. Further, the result in test [7] and in test [8] was inactive.
Regarding `O=C(C=Cc1ccccc1)OCCCc1ccccc1`, the outcome in test [1], in test [2], in test [3], in [4], in [5] and in test [6] was inactive. Moreover, the call in test [7] and in test [8] was inactive.
As for `CC(=O)C1=C(C)[C@@H]2C[C@@]3(C1)[C@H](C)CC[C@H]3C2(C)C`, the outcome in [2], in [6] and in [7] was inactive. For the same molecule, the AC50 in test [3] was 68.8 µM (active); in [4], 58.8 µM (active); in [9] it was 55.3 µM (active); in [5] it was 76.9 µM (active).
With `CN1CCc2cccc3c2[C@H]1Cc1ccc(O)c(O)c1-3`, the result in test [1], in test [2], in test [6] and in test [7] was inactive. In addition, the AC50 in [3] is 5.76 µM (active); in [4] it was 18.8 µM (active); in test [5], 3.75 µM (active); in test [8], 1.67 µM (active).
Take `CCCc1ccc(O)cc1`: the molecule was classed as inactive in [1], in [2], in [3], in test [5], in test [6] and in test [7]. Besides, the call in test [8] was inactive. For the same molecule, the AC50 in test [4] was 70.5 µM (active).
Regarding `CC(=O)CC(=O)N(C)C`, the outcome in test [1], in test [2], in test [3], in test [4], in test [5] and in [6] was inactive. In addition, the result in [7] was inactive.
With `CC(C)(O)C(=O)c1ccc(OCCO)cc1`, the result in [2], in test [3], in test [4], in test [9], in test [5] and in [6] was inactive. Also, the outcome in [7] was inactive.
For the molecule `CCC(=O)OC(C)(C)C1CC=C(C)CC1` (centres undefined), the molecule was called inactive in test [1], in test [2], in [3], in test [4], in test [5] and in [6]. The molecule was called inactive in [7] and in test [8].
`CC(=O)C1C(=O)C=C(C)OC1=O` (centres undefined): the outcome in [1], in [2], in test [3], in [4], in [5] and in [6] was inactive. In addition, the result in test [7] and in test [8] was inactive.
In the case of `CCCCCc1cccc(=O)o1`, the call in test [1], in test [2], in test [3], in [4], in test [5] and in test [6] was inactive. The molecule was called inactive in test [7] and in test [8].
On to `CCCC[N+](C)(CCCC)CCCC`, for which the result in test [2], in [3], in [4], in test [9], in test [5] and in test [6] was inactive. For the same molecule, the molecule was called inactive in test [7].
Turning to `CCCC(O)C(CC)CO` (centres undefined), the outcome in [2], in [3], in [4], in test [9], in test [6] and in test [7] was inactive.
